Screening data: PubChem BioAssay, National Center for Advancing Translational Sciences (NCATS)
Only some compounds are listed: those with a hit (about 21% of all), similar ones and a draw of the others.
Shiga inhibitor: Shiga toxin inhibition; Vero cells, Shiga toxin protein synthesis inhibition reporter; inhibition, % at 38.7 µM; actives 9.2% (n = 290,000); AID 2315; in the data active means inhibition mostly above about 28%, no sharp cut-off; inactive means mostly below about 43%; further: 0% is about no effect
Pf growth 48h: P. falciparum growth inhibition at 48 hours (one generation); P. falciparum luciferase growth in erythrocytes, 48 h; AID 504832; actives 5.9% (n = 310,000); Potency, µM (highest dose often 28.7 µM), inactives show top-dose activity change, negative = inhibition, actives largely listed as inhibitors; further: potency means the concentration at half of the fitted maximal effect; on the % scale 0 is the no-effect control and ±100 the full control effect
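Luciferase-expressing parasites in RBCs, 2% Hct / 0.1% parasitemia final; RPMI 1640 + 0.5% Albumax; 37 C, 5% CO2, one generation; luminescence read-out, lower signal = inhibition.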
Cycloheximide cs: counter-screen for Shiga toxin inhibitors: cycloheximide protein synthesis inhibition | actives 12% (n = 300,000) | max response, % | cell reporter, cycloheximide protein synthesis inhibition counterscreen; in the data active means max response mostly above about 13%, no sharp cut-off; inactive means mostly below about 14%; further: read at 38.3 µM for the half of the compounds with a filed dose; 0% is about no effect
Pf growth 96h: P. falciparum growth inhibition at 96 hour, primary screen for plastid delayed-death inhibitors. actives 6.9% (n = 320,000). P. falciparum luciferase reporter growth, 96 h. Potency, µM (top dose mostly 28.7 µM), without a hit: at the highest dose activity change, negative = inhibition, usual class: inhibitors; further: potency means the concentration at half of the fitted maximal effect; on the % scale 0 is the no-effect control and ±100 the full control effect
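P. falciparum expressing integrated firefly luciferase grown in erythrocytes (2% hematocrit, 0.05% parasitemia final) with compounds for 96 hours at 37 C, 5% CO2. Growth inhibition read as loss of luminescence after adding luciferase detection reagent.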
* = called active by the depositor; i = inactive; ? = inconclusive; . = no result given; [ ] = remark or other dose. Unless noted, the call rests on the fitted dose curve; in most records, active means well fitted inhibition curve with a large enough effect; inconclusive means small, poorly fitted or top-dose-only effect, or another doubt; inactive means no such curve, though single readings can be large or run the other way.

SMILES	Shiga inhibitor	Pf growth 48h	Cycloheximide cs	Pf growth 96h
Cc1cccc(NC(=O)Nc2ccc([N+](=O)[O-])cc2)n1	19.0	9.9%	15.4	13.3%
CC(C)CCN(C(=O)CNC(=O)c1ccco1)C(C(=O)NC1CCCCC1)c1cccnc1 (stereo not drawn)	-1.6	-5.4%	-3.0	?
Cc1cnc(NC(=O)CSc2nnc(Cc3ccccc3)o2)s1	-1.3	19.7%	0.4	.
CCOC(=O)C(C)Sc1nnc(Cc2cc(=O)[nH]c(=O)[nH]2)n1-c1ccc(OCC)cc1 (stereo not drawn)	-7.0	.	-1.3	9.28µM*
O=[N+]([O-])c1ccc2nc(NS(=O)(=O)c3ccc(F)cc3)sc2c1	-3.0	-10.6%	-3.8	21.4%
COCCNC(=O)CNC(=S)N(CCCN1CCOCC1)Cc1cccs1	-12.7	8.9%	-1.4	-0.2%
O=C(NN=C1CCN(Cc2ccccc2)CC1)C(O)c1ccccc1 (stereo not drawn)	1.4	10.4%	-2.8	-2.7%
Cc1ccc2oc(-c3ccco3)nc2c1	101.0*	236.7%	42.3*	0.0%
Cc1nn2cc(-c3cccc(Cl)c3)cnc2c1Cl	124.1*	188.3%	33.1*	470.7%
O=C(/C=C/c1ccc2c(c1)OCO2)c1ccccn1	97.0*	83.9%	71.7*	1.7%
CCC(=O)N1CCc2cc(S(=O)(=O)N3CCN(c4ccccc4Cl)CC3)ccc21	-2.4	?	-2.2	?
Cc1ccc(-c2nnc(-c3cc(C)on3)o2)cc1	59.0*	187.8%	38.9*	238.9%
O=C(Nc1cccc(OCC(=O)N2CCOCC2)c1)c1cccc([N+](=O)[O-])c1	-8.6	14.8%	-3.1	7.38µM*
Cc1nc(NC(=O)/C=C/c2ccccc2)n[nH]1	22.1	?	15.5*	?
O=C(CCCN1CCC(NC(=O)c2ccccc2)CC1)c1ccc(Cl)cc1	6.6	?	-1.8	0.0%
CCOC(=O)N/N=C\c1ccccc1OC/C=C/c1ccccc1	54.9*	2.94µM*	34.1*	82.6%
CCc1c(C(=O)N/N=C/c2ccc(C)o2)csc1C	-1.0	?	17.9*	?
CC(Sc1ccc([N+](=O)[O-])cn1)C(=O)Nc1nccs1 (stereo not drawn)	-1.8	?	-11.0	30.4%
O=C(CCc1ccccc1)Nc1ccc(Cl)cn1	134.1*	81.7%	46.0*	14.2%
CC(=O)NNc1nc(-c2ccccc2)cs1	-6.3	-23.9%	1.2	0.0%
COC(=O)C(CC(C)C)NC(=O)/C=C/c1ccc(Cl)cc1 (stereo not drawn)	19.7	?	-2.9	53.6%[5.75 µM]
CC(C)n1c(CN2CCN(C(=O)c3ccco3)CC2)nc2c1c(=O)n(C)c(=O)n2C	-6.0	105.6%	-1.4	14.6%
CCSc1nc2sc3c(c2c(=O)n1C1CCCCC1)CCN(C)C3	-6.4	1.31µM*	-2.2	-4.8%[5.75 µM]
O=C1CN(C(=O)c2ccc(F)cc2)c2ccccc2N1	-4.5	14.7%	-10.0	?
CC(CCc1ccccc1)NC(C)C(O)c1ccc(O)cc1 (stereo not drawn)	-9.1	?	-3.1	1.9µM*
SMILES	Shiga inhibitor	Pf growth 48h	Cycloheximide cs	Pf growth 96h
COC(=O)C(O)(c1ccc(NC(=O)c2cccs2)cc1)C(F)(F)F (stereo not drawn)	71.7*	74.7%	33.3*	73.6%
COc1ccccc1NC(=S)N/N=C/c1ccc(O)cc1	40.4*	184.3%	68.9*	36.3%
O=C(CN1C(=O)c2cccc3cccc1c23)NC1CCCC1	3.5	17.5%	10.5	-17.5%
O=C(NC1CCN(Cc2ccc(Cl)c(Cl)c2)CC1)c1ccccc1	19.7	-3.6%[0.00184 µM]	-2.3	?
O=C(Nc1cccc(-c2csc(Nc3ccccc3)n2)c1)c1ccccc1	84.4*	30.8%	31.4*	15.9%
COc1ccccc1NC(=O)COc1ccc(Br)cc1CNCCCN1CCOCC1	23.1	?	11.0	1.5%
Cc1ccc(-c2n[nH]c(=S)c3ccccc23)cc1	-11.6	0.0%	4.2	?
Cc1ccc(NC(=S)N2CCCC(c3nc4ccccc4[nH]3)C2)cc1 (stereo not drawn)	-7.0	-18.0%	6.9	-14.0%
Cc1cccc(OCCn2ccnc2)c1	-6.7	-13.8%	-4.3	0.0%
Cc1c(C(=O)NCc2ccoc2)oc2ccc3c(c12)C(=O)CC(C)(C)O3	119.1*	68.8%	61.0*	19.9%
CCCCNC(=O)CSc1nc2ccsc2c(=O)n1CCCC(=O)NCCc1ccc(S(N)(=O)=O)cc1	-25.2	-21.3%	-6.3	23.0%
CCCCNC(=O)C(CC)(ONc1ccccc1C(F)(F)F)c1ccccc1 (stereo not drawn)	.	13.1µM*	.	?
COc1ccc(-n2cc(-c3ccc(OC(F)F)cc3)[n+]3c2CCCCC3)cc1	-2.9	1.65µM*	1.1	?
Cc1nnc(SCC(=O)N(C(C)C)C(C)C)[nH]c1=O	-3.2	?	-1.3	-9.0%
COc1ccc(CC(=O)OCC(=O)Nc2ccc(Br)cc2)cc1	-4.0	5.1%	-1.0	40.2%
O=C(COc1ccccc1)N1CCN(C(=O)c2ccco2)CC1	-6.2	.	-0.9	16.2%
Cc1[nH]n(-c2c(Cl)cc(Cl)cc2Cl)c(=O)c1C=Nc1ccc(S(=O)(=O)N2CCOCC2)cc1	-3.9	0.1%	-3.3	11.2%
CC(C)CCN1CCN(Cc2coc3ccccc3c2=O)CC1CCO (stereo not drawn)	23.2	2.8%	12.5	4.15µM*
COC(=O)c1cccc(NC(=O)CCc2cc(OC)c(OC)c(OC)c2)c1	-0.6	9.9%	1.1	-8.2%
Cc1ccc(NC2=NCC(=O)N2C2CCCC2)cc1C	10.5	13.3%	0.9	?
Cn1c(CCNC(=O)c2cccs2)nnc1SCC(=O)Nc1nc(-c2ccccc2)cs1	8.0	7.38µM*	6.1	14.4%
CNc1nc2c(-c3ccc(Cl)cc3)nnn2c2ccccc12	16.8	1.8%	14.6	-23.1%
CCCC(=O)N(c1ccc(C(=O)O)cc1)c1nc(-c2ccccc2)c(C)s1	5.5	?	-2.0	4.8%
O=C(N/N=C/c1cccc([N+](=O)[O-])c1)C(=O)N1CCCCCC1	-28.0	4.2%	-2.6	37.1%
Cc1ccc2nc(SCC(=O)Nc3nnc(SCC(N)=O)s3)[nH]c2c1	-6.7	-16.6%	-3.0	-22.2%
SMILES	Shiga inhibitor	Pf growth 48h	Cycloheximide cs	Pf growth 96h
CCC1Oc2ccccc2N(CC(=O)NCCCN2CCN(c3ccc(OC)cc3)CC2)C1=O (stereo not drawn)	-7.5	0.6%	-1.6	?
Cc1ccc(NC(=O)NC(=O)CSc2nnc(-c3ccc(Cl)cc3Cl)n2N)c(C)c1	179.1*	25.7%	63.8*	i
CCOc1ccc(N(CC(=O)NC2CCC(C)CC2)S(=O)(=O)c2c(C)noc2C)cc1 (stereo not drawn)	9.5	?	-0.8	?
O=C(CNS(=O)(=O)c1ccccc1)OCC(=O)c1ccc(Br)cc1	-3.4	0.5%	-5.3	-1.3%
COc1ccc(C2NN=C(c3ccc(C)cc3)S2)cc1 (stereo not drawn)	105.5*	144.7%	57.1*	21.8%
CCN(CC)CCNCc1cc(Br)ccc1OCC(=O)NCc1ccccc1	-12.6	?	4.4	11.7µM*
Cc1ccc(Nc2nc(N)nc(CSCCO)n2)cc1	59.9*	110.5%	31.1*	64.5%
